# Test results taken from PubChem BioAssay AID1259421 (Broad Institute, 2018).
# Values joined by “and” are separate entries in the source; they are usually repeats but may differ in a detail not shown here. Equal entries are not always repeated. Hit rate of the full screen: of about 6,400 compounds, about 610 (9.5%) were called active. The sample holds actives, similar compounds and a random draw of the others, so the mix is not that of the screen. No stated cut-off is given here; in the data, active means activity change below about -70%; inconclusive means no clear call, values can overlap the other calls; inactive means above that. A structure can be active in one record and inactive in another.
# Assay: Toxoplasma gondii ME49Luc growth in HeLa cells, luciferase, no IFN-y, primary screen (AID 1259421)
# Settings: T. gondii ME49Luc in HeLa, 72 h, stronger effect = lower value, concentration not given here
row,Structure (SMILES),"activity change, negative = inhibition"
1,C/C(=C\c1csc(C)n1)[C@H]1C[C@@H]2O[C@]2(C)CCC[C@H](C)[C@H](O)[C@@H](C)C(=O)C(C)(C)[C@@H](O)CC(=O)O1,-66.8% (inactive)
2,N[C@H](CO)Cc1ccccc1,1.26% (inactive)
3,C#CCN1C(C)=C(C(=O)CCO)C(c2cccc(-n3oo3)c2)C(C(=O)OC)=C1C (configuration not stated),11.7% (inactive)
4,CC(=O)Oc1ccc(Cl)c2cccnc12,-3.09% (inactive)
5,CC(C)(C)c1cc(C=C(C#N)C#N)cc(Br)c1O,-39.2% (inactive)
6,CC1CC(C)C(=O)C(C(O)CC2CC(=O)NC(=O)C2)C1 (configuration not stated),-83.8% (active)
7,C=C(C)[C@@H]1CCC(C)=C[C@H]1c1c(OC)cc(C)cc1OC,13.1% (inactive) and 2.72% (inactive)
8,COC(=O)[C@@H]1C[C@H](OC(C)=O)C(=O)[C@H]2[C@@]1(C)CC[C@H]1C(=O)O[C@H](c3ccoc3)C[C@]21C,11.7% (inactive) and 9.72% (inactive)
9,N[C@]1(C(=O)O)CC[C@@H](C(=O)O)C1 (racemic),3.76% (inactive)
10,Cn1cc(C(=O)C(=O)N[C@H]2CN3CCC2CC3)c2ccccc21,3.13% (inactive) and -2.73% (inactive)
11,COC(=O)/C=C/C(=O)N[C@@H]1CC[C@@]2(O)[C@H]3Cc4ccc(O)c5c4[C@@]2(CCN3CC2CC2)[C@H]1O5,16.5% (inactive)
12,O=C(CCCN1CCC2(CC1)C(=O)NCN2c1ccccc1)c1ccc(F)cc1,2.21% (inactive) and -33.3% (inactive)
13,CCC1/C=C/C=C/C[C@H](C)[C@@H](O)[C@](C)(O)C(=O)[C@@H](C)[C@H](O)[C@@H](C)C(=O)[C@H](C)[C@@H](O)[C@H](C)/C=C/C(=O)OC2[C@@H](C)C(CC1)OC1(CC[C@@H](C)C(C[C@H](C)O)O1)[C@@H]2C (some centres not stated),-89.1% (active)
14,COc1ccc(OC)c(C(O)C(C)NC(C)(C)C)c1 (configuration not stated),12% (inactive)
15,C[C@@H]1O[C@@H](O[C@@H]2C[C@@H](O)[C@]3(CO)[C@H]4[C@H](O)C[C@]5(C)[C@@H](C6=CC(=O)OC6)CC[C@]5(O)[C@@H]4CC[C@]3(O)C2)[C@H](O)[C@H](O)[C@H]1O,-77.1% (active)
16,CCCCC(CC)COC(=O)c1ccccc1C(=O)OCC(CC)CCCC (configuration not stated),9.98% (inactive)
17,CCCN(CCC)C1CCc2ccc(O)cc2C1 (configuration not stated),-0.0815% (inactive) and 4.46% (inactive)
18,C=C1CCC2(O)C3Cc4ccc(O)c5c4C2(CCN3CC2CC2)C1O5 (configuration not stated),12.3% (inactive)
19,CC(C)[C@@]1(NC(=O)[C@@H]2CC3c4cccc5[nH]cc(c45)C[C@H]3N(C)C2)O[C@@]2(O)[C@@H]3CCCN3C(=O)[C@H](Cc3ccccc3)N2C1=O (some centres not stated),-13.7% (inactive)
20,CC(=O)OC[C@]12CCC(C)=C[C@H]1O[C@@H]1[C@H](O)[C@@H](OC(C)=O)[C@@]2(C)[C@@]12CO2,-82.7% (active)
21,Oc1ccc2c3c1O[C@H]1c4[nH]c5ccccc5c4C[C@@]4(O)C(C2)N(CC2CC2)CC[C@]314,10.7% (inactive)
22,CNC(=O)Oc1ccccc1OC(C)C,12.8% (inactive)
23,O=C(O)c1ccc2[nH]cc(CCCCN3CC=C(c4ccccc4)CC3)c2c1,8.65% (inactive) and 4.54% (inactive)
24,FC(F)OC(F)(F)C(F)Cl (configuration not stated),2.39% (inactive)

row,Structure (SMILES),"activity change, negative = inhibition"
1,CC(=O)[C@H]1CC[C@H]2[C@@H]3CC[C@H]4C[C@H](O)CC[C@]4(C)[C@H]3CC[C@]12C,2.36% (inactive)
2,CC(C)C[C@H](NC(=O)[C@H](Cc1ccccc1)NC(=O)CNC(=O)[C@H](C)NC(=O)[C@@H](N)Cc1ccc(O)cc1)C(=O)O,15.2% (inactive)
3,CC1(C)C2C[C@@H](O)[C@]3(C)C(CC[C@@]4(C)[C@H](c5ccoc5)OC(=O)[C@H]5O[C@]543)[C@@]2(C)[C@@H](O)C[C@H]1O (some centres not stated),4.33% (inactive)
4,CCCCCCCCCCCCC/C=C/[C@@H](O)[C@@H](N)COP(=O)(O)OCC[N+](C)(C)C,-1.29% (inactive)
5,C[C@@H]1CN(Cc2ccc(F)cc2)CCN1C(=O)COc1ccc(Cl)cc1NC(N)=O,-3.05% (inactive)
6,CN1C2CCC1CC(OC(c1ccc(F)cc1)c1ccc(F)cc1)C2 (configuration not stated),22.3% (inactive) and 38.4% (inactive)
7,C=C(C)CN1CC[C@]23c4c5ccc(O)c4O[C@H]2c2[nH]c4ccccc4c2C[C@@]3(O)C1C5,3.03% (inactive) and 27.5% (inactive)
8,C[C@H]1CCC/C=C/[C@@H]2C[C@H](O)C[C@H]2[C@H](O)/C=C/C(=O)O1,-94.5% (active)
9,ClC=C(Cl)Cl,8.81% (inactive)
10,NC(=O)C[S@@](=O)C(c1ccccc1)c1ccccc1,3.02% (inactive)
11,CC(C)(C)NCC(O)c1ccc(O)cc1Cl (configuration not stated),-2.47% (inactive)
12,CCC1C(C)=NN=C(c2ccc(OC)c(OC)c2)c2cc(OC)c(OC)cc21 (configuration not stated),6.78% (inactive)
13,CC(=O)O[C@@]12CO[C@@H]1C[C@H](O)[C@@]1(C)C(=O)[C@H](O)C3=C(C)[C@@H](O)C[C@@](O)([C@@H](OC(=O)c4ccccc4)[C@H]21)C3(C)C,-60.3% (inactive) and 13.9% (inactive)
14,CC[C@@]1(O)C(=O)OCc2c1cc1n(c2=O)Cc2cc3ccccc3nc2-1,-82.2% (active) and -91.4% (active)
15,CCC(CO)(C(=O)OC1CC2CCC(C1)[N+]2(C)C)c1ccccc1 (configuration not stated),0.204% (inactive)
16,NC(=NCc1ccc(Cl)cc1)SCCCc1cnc[nH]1,-1.21% (inactive) and -3.65% (inactive)
17,C#Cc1cccc2c1c(C(=O)c1ccc(Cn3c(C)nc4cnccc43)c(F)c1)cn2C(=O)N(C)C,-7.53% (inactive)
18,CC(Cc1ccc(O)cc1)NCC(O)c1cc(O)cc(O)c1 (configuration not stated),-70.6% (active) and 10.9% (inactive)
19,C/C(=C\c1csc(C)n1)[C@@H]1C[C@@H]2O[C@@H]2CCC[C@H](C)[C@H](O)[C@@H](C)C(=O)C(C)(C)[C@@H](O)CC(=O)O1,-69.4% (inactive)
20,C[C@H](N)Cc1ccccc1,4.68% (inactive)
21,CN1C[C@@H](NS(=O)(=O)N(C)C)C[C@@H]2c3cccc4c3c(cn4C)C[C@H]21,14.9% (inactive)
22,CC(C)(C)NCC(O)COc1cccc2[nH]c(C#N)cc12 (configuration not stated),-74.6% (active)
23,CCC[C@@H]1CC2=CC(=O)CC[C@]2(C)[C@H]2CC[C@@]3(C)[C@@H](CC[C@@]3(O)CCC(=O)O)[C@H]12,17.5% (inactive)
24,Cc1cccc(C(C)c2cnc[nH]2)c1C (configuration not stated),15.9% (inactive) and 24.6% (inactive)

row,Structure (SMILES),"activity change, negative = inhibition"
1,OC12C3C4CC5C6C4C1C6C(C53)N2CCc1cccc(F)c1 (configuration not stated),18.7% (inactive) and 6.8% (inactive)
2,Cc1cc(OC(=O)N2CCCCC2)c(C(C)C)cc1[N+](C)(C)C,-5.32% (inactive)
3,CC(C)(C)c1cc(C=C(C#N)C#N)cc(C(C)(C)C)c1O,-90.8% (active) and -88.7% (active)
4,C[N+]1(C)CCc2cc3c(cc2[C@H]1C1OC(=O)c2c1ccc1c2OCO1)OCO3 (some centres not stated),9.96% (inactive)
5,COC1=CC(=O)OC(/C=C/c2ccccc2)C1 (configuration not stated),9.89% (inactive)
6,N#CC(C#N)=NNc1ccc(OC(F)(F)F)cc1,20% (inactive)
7,COC(=O)C[C@@](O)(CCC(C)(C)O)C(=O)O[C@@H]1C(OC)=C[C@]23CCCN2CCc2cc4c(cc2[C@@H]13)OCO4,-83.3% (active)
8,Cc1c(C(=O)c2cccc3ccccc23)c2cccc3c2n1[C@H](CN1CCOCC1)CO3,-89.2% (active)
9,COc1ccc2c(c1)[C@]13CCCC[C@H]1[C@H](C2)N(C)CC3,16.4% (inactive)
10,C[C@@H]1O[C@@H](O[C@@H]2C=C3CCC4C(CC[C@]5(C)[C@@H](c6ccc(=O)oc6)CC[C@]45O)[C@@]3(C)CC2)C(O)C(O)[C@H]1O (some centres not stated),-85.7% (active)
11,CNCC(O)c1ccc(O)cc1 (configuration not stated),3.63% (inactive) and 14.9% (inactive)
12,NCCc1ccccn1,26.7% (inactive) and 12% (inactive)
13,CC[C@H]1CN2CCC1C[C@@H]2[C@H](O)c1ccnc2ccc(OC)cc12 (some centres not stated),19.4% (inactive)
14,Cc1c(N2C(=O)[C@@H]3[C@H](O)CCN3C2=O)ccc(C#N)c1Cl,8.89% (inactive)
15,C[C@]12CC[C@H]3[C@@H](CC[C@]4(O)C[C@@H](O)CC[C@]34C=O)[C@@]1(O)CC[C@@H]2C1=CC(=O)OC1,-91% (active)
16,COc1cccc2c1C(=O)c1c(O)c3c(c(O)c1C2=O)C[C@@](O)(C(=O)CO)C[C@@H]3O[C@H]1C[C@H](N2CCO[C@H](OC)C2)[C@H](O)[C@H](C)O1,-77.1% (active)
17,C[C@]12CCC3[C@@H](CC[C@@]45O[C@@H]4C(=O)C(C#N)C[C@]35C)C1CC[C@@H]2O (some centres not stated),-74.3% (active)
18,CC(C)=CCC[C@]1(C)C=Cc2c(O)c3c(c(CC=C(C)C)c2O1)O[C@]12C(=C[C@@H]4C[C@H]1C(C)(C)O[C@@]2(CC=C(C)C(=O)O)C4=O)C3=O,-83.4% (active)
19,CN1CC(CNC(=O)OCc2ccccc2)CC2c3cccc4c3c(cn4C)CC21 (configuration not stated),8.87% (inactive) and 8.34% (inactive)
20,CC1(C)C(=O)N(c2ccc(C#N)c(C(F)(F)F)c2)C(=O)N1CCCCO,4.23% (inactive)
21,CN1CCc2cc3c(cc2C1O)OCO3 (configuration not stated),7.57% (inactive)
22,CCCC1CC2=CC(=O)CCC2(C)C2CCC3(C)C(CCC3(O)CCC(=O)O)C12 (configuration not stated),13% (inactive)
23,Oc1ccc2c3c1O[C@H]1c4oc5ccccc5c4C[C@@]4(O)C(C2)N(CC2CC2)CC[C@]314,-2.8% (inactive)
24,Fc1ccc(C(OCCN2CCN(C/C=C/c3ccccc3)CC2)c2ccc(F)cc2)cc1,-83.2% (active) and -79.9% (active)
